Laboratory results taken from PubChem BioAssay (Tox21).
“And” between values parts separate entries of the source, which are not always exact repeats. Equal values may be shown once. Records with an inconclusive call do not appear. Entries that show only a call come without a potency. Unmarked numbers belong to inactive results. The source made the active and inactive calls. The call rests on the fitted dose curve; in most records, active means well fitted cell-killing curve with a large enough effect in the repeat runs; inconclusive means weak or mixed curves, or effect the other way; inactive means flat fitted curve, though single readings scatter.

experiment: Nuclear factor erythroid 2-related factor 2/antioxidant responsive element (Nrf2/ARE) small molecule agonists: qHTS cell viability counter screen in human keratinocytes (AID 1919968); conditions: KeratinoSens HaCaT ARE cells viability, CellTiter-Fluor, 24 h; series mostly up to 92.4 µM; further: nearly all actives have a fitted effect of over 55% in size
Source text: U.S. Tox21 Program National Center for Advancing Translational Sciences [NCATS] Division of Preclinical Innovation [DPI] U.S. Environmental Protection Agency [EPA] National Institutes of Environmental Health Sciences [NIEHS] National Toxicology Program [NTP] U.S. Food and Drug Administration [FDA] Tox21 Assay Overview: Oxidative stress has been implicated in the pathogenesis of a variety of diseases ranging from cancer to neurodegeneration. The antioxidant response element (ARE) signaling pathway plays an important role in the amelioration of oxidative stress. The KeratinoSens (Givaudan, Switzerland) is an in vitro test method which quantifies luciferase induction as a measure of activation of Keap1-Nrf2-antioxidationt/electrophile response element (ARE) dependant pathway in HaCaT human keratinocytes stably transfected with a selectable plasmid. The KeratinoSens assay is a cell-based assay with a reporter cell line to detect potential skin sensitizers by their ability to induce the Nrf2/ARE-response. The activation of the report gene under culture conditions can be detected by ONE-Glo Luciferase Assay System (Promega, Madison, WI). This cell line has been used to screen the Tox21 10K compound library to identify agonists that induce oxidative stress. The cytotoxicity of the Tox21 compound library against the KS-ARE cell line was tested in parallel by measuring the cell viability using CellTiter- Fluor assay system (Promega, Madison, WI) in the same wells.
Tox21 Assay Protocol Summary: HaCaT derived cell line KeratinoSens were dispensed at 1,500 cells/5uL/well in 1536-well white wall/solid bottom plates using a Multidrop Combi (ThermoFisher Scientific, Waltham, MA) dispenser. After the assay plates were incubated at 37 C/5% CO2 for 5 h, 23 nL of compounds dissolved in DMSO, positive controls or DMSO only was transferred to the assay plate by a pintool workstation (Kalypsys, San Diego, CA). The plates were incubated at 37 C/5% CO2 for 23 h, followed by addition of 1uL/well of CellTiter-Fluor reagent into the assay plates using a Flying Reagent Dispenser (Aurora Discovery, San Diego, CA) for cell viability readout that measures cytotoxicity. After 1 h incubation at 37 C/5% CO2 the fluorescence intensity was measured using a ViewLux (PerkinElmer, Shelton, CT) plate reader.
Potency means the concentration at half of the fitted maximal effect.

| Compound | Potency | activity change, negative = cytotoxicity |
| --- | --- | --- |
| O=c1[nH]c2cc(C(F)(F)F)c(N3CCOCC3)cc2n(CP(=O)(O)O)c1=O | inactive |  |
| CCCCCCCCCCCC(=O)OC[C@@H](O)[C@H]1OC[C@H](OCCO)[C@H]1OCCO | inactive |  |
| Nc1ccc(N=Nc2ccccc2)c(N)n1 | 30.8 µM (active) |  |
| CC(O)CCCCn1c(=O)c2c(ncn2C)n(C)c1=O (stereo not given) | inactive |  |
| COc1ccc(C(=O)CC(=O)c2ccc(C(C)(C)C)cc2)cc1 | inactive |  |
| Nc1nc(N)c2nc(-c3ccccc3)c(N)nc2n1 | inactive |  |
| C=CC(=O)OCCN(CC)CC | inactive |  |
| O=C1CC2(CCCC2)CC(=O)N1CCCCN1CCN(c2ncccn2)CC1 | inactive |  |
| CC[C@H]1CN2CCc3cc(OC)c(OC)cc3[C@@H]2C[C@@H]1C[C@H]1NCCc2cc(OC)c(OC)cc21 | 0.274 µM (active) |  |
| CC(C)(C)CC(C)(C)c1ccc(Nc2ccc(C(C)(C)CC(C)(C)C)cc2)cc1 |  | 0.0348% [at 8.39 µM] |
| CCCCOC(=O)[C@H](C)O | inactive |  |
| O=C(O)c1cc2ccccc2cc1O | inactive |  |
| CC(=O)CC(=O)Nc1ccccc1 | inactive |  |
| O=C1C(O)=C(O)C(=O)C(O)=C1O | inactive |  |
| CC(C)NC(=O)c1ccccc1N | inactive |  |
| CCCCOC(=O)CCS | inactive |  |
| CCCCC(CC)COC(C)=O (stereo not given) | inactive |  |
| O=C(O)c1ccc(O)cc1O | inactive |  |
| CCC(=O)OCc1ccc(OC)cc1 | inactive |  |
| COc1ccc(N)c(OC)c1 | inactive |  |

| Compound | Potency | activity change, negative = cytotoxicity |
| --- | --- | --- |
| O=Cc1ccc(F)cc1 | inactive |  |
| CC(O)C(CO)C(C)O (stereo not given) | inactive |  |
| CCO[Si](CCCN=C=O)(OCC)OCC | inactive |  |
| Cc1cc(C)c(C(=O)O)c(C)c1 | inactive |  |
| Cc1ccccc1C(=O)N1CC/C(=N\OS(=O)(=O)O)c2ccc(Cl)cc21 | inactive |  |
| COc1cc(/C=C/C(N)=O)cc(OC)c1OC | inactive |  |
| COc1ccc(Br)c(C)c1 | inactive |  |
| COc1ccccc1C=O | inactive |  |
| CC1(C)Oc2ccc(C#N)cc2[C@@H](N2CCCC2=O)[C@@H]1O | inactive |  |
| O=Cc1ccc(Cl)cc1 | inactive |  |
| COc1ccc2cccc(CCNC(C)=O)c2c1 | inactive |  |
| Clc1ccc2c(Cl)ccnc2c1 | inactive |  |
| CCC(C)(C)C1CCC(=O)CC1 | inactive |  |
| C=C(C)[C@@H]1CCC2=CC(=O)C[C@@H](C)[C@]2(C)C1 | inactive |  |
| O=C(Nc1ccc([N+](=O)[O-])cc1Cl)c1cc(Cl)ccc1O | 1.93 µM (active) and 291 nM (active) |  |
| Nc1cc(S(=O)(=O)O)cc2cc(S(=O)(=O)O)cc(O)c12 | inactive |  |
| CNCCO | inactive |  |
| C1CN(CCOCCN2CCOCC2)CCO1 | inactive |  |
| CCCCCCCCOCCC#N | inactive |  |
| Cc1ccc(CO)cc1 | inactive |  |
